# The whole screen tested about 39,000 compounds, of which about 3,300 (8.5%) were called active. Many of the other results were omitted from the sample, so actives are more common in it than they were.
# Test system: HepG2
# Assay: cytotoxicity call (relative viability < 0.9)
# Conditions: 10 µM
row,SMILES,cytotoxicity call
1,C[C@@H]1CN([C@H](C)CO)C(=O)Cc2cc(NS(=O)(=O)c3cccs3)ccc2O[C@@H]1CN(C)S(C)(=O)=O,inactive
2,COc1ccc2c3c([nH]c2c1)[C@@H](CO)N(Cc1ccc(cc1)Cl)C[C@]13CN(CCc2ccccc2)C1,active
3,COc1ccc(S(=O)(=O)Nc2ccc3c(c2)CC(=O)N([C@H](C)CO)C[C@@H](C)[C@H](CN(C)CC2CC2)O3)cc1,inactive
4,COc1ccc(NC(=O)N(C)C[C@H]2Oc3c(NS(=O)(=O)c4c(C)noc4C)cccc3C(=O)N([C@@H](C)CO)C[C@H]2C)cc1,inactive
5,COc1ccccc1C#Cc1cnc2c(c1)C(=O)N([C@@H](C)CO)C[C@@H](C)[C@H](CN(C)C(=O)CC1CC1)O2,inactive
6,COCC#Cc1ccc2c(c1)O[C@@H](CN(C)C(=O)c1ccccc1)[C@H](C)CN([C@H](C)CO)S2(=O)=O,inactive
7,C[C@@H]1CCCCO[C@@H](CN(C)CC2CCCCC2)[C@H](C)CN([C@@H](C)CO)C(=O)c2cc(NC(=O)Nc3ccc(C(F)(F)F)cc3)ccc2O1,active
8,C[C@@H]1CN([C@@H](C)CO)S(=O)(=O)c2ccc(C#Cc3cccnc3)cc2O[C@H]1CN(C)C(=O)Nc1ccc2c(c1)OCO2,inactive
9,C=C1c2cccc(O)c2C(=O)[C@@H]2C(=O)[C@]3(O)C(=O)[C@@H](C(N)=O)C(=O)[C@@H](N(C)C)[C@@H]3[C@@H](O)[C@H]12,inactive
10,Cc1noc(C)c1NC(=O)N(C)C[C@@H]1OCCCC[C@@H](C)Oc2ccc(NC(=O)Nc3ccc(F)cc3)cc2C(=O)N([C@H](C)CO)C[C@@H]1C,inactive
11,COc1cc2nc(N3CCN(C(=O)C4COc5ccccc5O4)CC3)nc(N)c2cc1OC.CS(=O)(=O)O (stereo unspecified),inactive
12,C[C@@H]1CN([C@@H](C)CO)C(=O)c2c(c3ccccc3n2C)-c2ccccc2CO[C@@H]1CN(C)S(=O)(=O)c1ccc(C(F)(F)F)cc1,inactive
13,C[C@@H]1CN([C@@H](C)CO)C(=O)c2cccc(NS(=O)(=O)c3ccc(Cl)cc3)c2O[C@@H]1CN(C)Cc1ccc(C(F)(F)F)cc1,active
14,COc1cccc(NC(=O)N2C[C@@H](O)COC[C@H]3O[C@H](CC(=O)NC4Cc5ccccc5C4)CC[C@@H]32)c1,inactive
15,Fc1cccc2c(Cl)ccnc12,inactive
16,Cc1ccc(OC(=O)N(C)C[C@@H]2OCc3ccccc3-c3ccccc3C(=O)N([C@@H](C)CO)C[C@H]2C)cc1,inactive
17,C[C@@H]1CN([C@@H](C)CO)C(=O)c2cc(NC(=O)Nc3ccccc3)ccc2O[C@H]1CN(C)Cc1ccc(Oc2ccccc2)cc1,active
18,CC(NCCC(c1ccccc1)c1ccccc1)c1ccccc1.Cl (stereo unspecified),active
19,COc1cccn(CC(=O)N2CCO[C@@H](CCN)C2)c1=O,inactive
20,COc1ccc(C(=O)Nc2ccc(CN3C(=O)[C@@]4(O[C@@H](CC(=O)N(CCO)Cc5ccccc5)[C@H]([Si](C)(C)c5ccc(OC)cc5)[C@H]4C)c4ccccc43)cc2)cc1,inactive
21,COc1ccc(NC(=O)Nc2ccc3c(c2)C(=O)N([C@@H](C)CO)C[C@@H](C)[C@@H](CN(C)Cc2ccc(Oc4ccccc4)cc2)O3)cc1,active

row,SMILES,cytotoxicity call
1,CN(C)Cc1ccc(O)c(CN(C)C)n1,inactive
2,Cc1ccc(S(=O)(=O)N2C[C@@H](O)COC[C@H]3O[C@H](CC(=O)NCc4ccccc4Cl)CC[C@@H]32)cc1,inactive
3,O=c1ccn(C2OC(CO)C(O)C2O)c(=O)[nH]1 (stereo unspecified),inactive
4,C[C@@H]1CN([C@@H](C)CO)C(=O)c2cc(NC(=O)Nc3ccc(C(F)(F)F)cc3)ccc2O[C@@H](C)CCCCO[C@H]1CN(C)C(=O)Nc1cccc2ccccc12,inactive
5,C[C@@H]1CN([C@H](C)CO)C(=O)c2cccc(NC(=O)Nc3ccccc3)c2O[C@@H]1CN(C)CC1CCCCC1,inactive
6,C[C@@H]1CN([C@@H](C)CO)C(=O)c2cc(NC(=O)c3ccncc3)ccc2O[C@@H](C)CCCCO[C@H]1CN(C)S(C)(=O)=O,inactive
7,C[C@@H]1CN([C@@H](C)CO)C(=O)Cc2cc(NC(=O)Nc3ccc4c(c3)OCO4)ccc2O[C@H]1CN(C)C(=O)Nc1ccc(C(F)(F)F)cc1,inactive
8,CN(C)CCCNC(=O)C[C@@H]1CC[C@H]2[C@@H](COc3ccc(NC(=O)c4ccc5c(c4)OCO5)cc3C(=O)N2C)O1,inactive
9,C[C@H]1CCCCO[C@H](CN(C)S(=O)(=O)c2ccc(Cl)cc2)[C@@H](C)CN([C@@H](C)CO)C(=O)c2cc(NC(=O)Cc3ccccc3)ccc2O1,active
10,O=c1[nH]c2ccccc2c2ccccc12,inactive
11,C[C@H]1CN([C@@H](C)CO)C(=O)c2cc(NS(=O)(=O)c3cccs3)ccc2O[C@H]1CN(C)Cc1ccncc1,inactive
12,C[C@@H]1CCCCO[C@H](CN(C)Cc2ccc3c(c2)OCO3)[C@H](C)CN([C@H](C)CO)C(=O)c2cc(NC(=O)Nc3ccccc3)ccc2O1,active
13,C[C@H]1CN([C@@H](C)CO)C(=O)c2cc(NC(=O)Nc3cccc4ccccc34)ccc2O[C@H]1CN(C)Cc1ccccc1,inactive
14,C[C@H]1CN([C@@H](C)CO)C(=O)c2cc(NC(=O)Nc3ccc(C(F)(F)F)cc3)ccc2O[C@H]1CN(C)C(=O)Nc1cccc2ccccc12,inactive
15,C[C@@H]1CCCCO[C@@H](CN(C)Cc2ccc(Cl)c(Cl)c2)[C@H](C)CN([C@H](C)CO)C(=O)c2cc(NC(=O)Nc3ccc4c(c3)OCO4)ccc2O1,inactive
16,COc1ccc(S(=O)(=O)N(C)C[C@@H]2Oc3ccc(NS(C)(=O)=O)cc3CC(=O)N([C@H](C)CO)C[C@@H]2C)cc1,inactive
17,C[C@@H]1CN([C@@H](C)CO)C(=O)c2cc(NS(=O)(=O)c3ccccc3)ccc2O[C@@H](C)CCCCO[C@@H]1CN(C)S(=O)(=O)c1ccc(Cl)cc1,inactive
18,C[C@H](CO)N1C[C@H](C)[C@H](CN(C)CC2CCCCC2)Oc2c(NC(=O)c3cnccn3)cccc2C1=O,inactive
19,COCCN1C[C@H]2[C@@H](OC)CCN(S(=O)(=O)c3cn(C)cn3)[C@H]2C1,inactive
20,C[C@@H]1CN([C@H](C)CO)C(=O)c2cccc(NC(=O)c3nc4ccccc4s3)c2O[C@@H]1CN(C)C(=O)Nc1ccc(C(F)(F)F)cc1,inactive
21,C[C@@H]1CN([C@@H](C)CO)C(=O)c2cc(NC(=O)CCC(F)(F)F)ccc2O[C@@H]1CN(C)C(=O)Nc1cccc2ccccc12,inactive

# Reference: the antibiotic and cytotoxicity screens of Wong et al. (2023)
